Calls of active or inactive are those of the source.
Legend:
[1] = small molecules captured by biotinylated probe aFSTL3 – biochemical, small-molecule microarray, fluorescence 635/667, stem cell growth factor project, primary screen (AID 1064); details: higher = more signal;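 also: measures binding of the biotinylated anti-FSTL3 antibody to printed compounds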
[2] = binders from COS7 lysate, DM2A8 probe, primary screen, torsin A project, cell lysate, small-molecule microarray, fluorescence 635/667 (AID 1065); details: higher = more signal, COS7 lysate expressing mutant human TOR1A
[3] = small molecules captured by biotinylated probe aFGF2 – biochemical, small-molecule microarray, fluorescence 635/667, stem cell growth factor project, primary screen (AID 1067); details: higher = more signal;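 also: measures binding of biotinylated aFGF2 protein to printed compounds on slides; z-score merges feature fluorescence and signal-to-noise across triplicate slides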
[4] = small molecules captured by biotinylated probe aFGF10 – biochemical, small-molecule microarray, fluorescence 635/667, stem cell growth factor project, primary screen (AID 1071); details: higher = more signal;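 also: score merges 667 nm spot intensity and signal to noise from triplicate slides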
[5] = target: Neurogenic locus notch homolog protein 2 (Homo sapiens) (UniProt Q04721); assay: small molecules binding Notch2 protein – biochemical, small-molecule microarray, 635 nm fluorescence, stem cell growth factors, primary screen (AID 1073); details: higher = more signal
[6] = target: Pro-neuregulin-1, membrane-bound isoform (Homo sapiens) (UniProt Q02297); assay: small molecules binding neuregulin-1 protein – biochemical, small-molecule microarray, fluorescence 635/667, psychiatric disease protein project, primary screen (AID 1075); details: NRG1 binding, 635 nm fluorescence, higher = more signal;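 also: score combines 667 nm spot fluorescence with signal to noise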
[7] = test system: Neuregulin-1 EGF-like domain; assay: small molecules binding NRG1 EGF domain – biochemical, small-molecule microarray, 635 nm fluorescence, primary screen (AID 1081); details: higher = more signal;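 also: binding of the protein to compounds printed on small-molecule microarray slides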
[8] = FRG1 expression reporter modulators in myotubes – cell-based, C2C12 myotubes, firefly/Renilla luciferase, luminescence, FRG1 inhibition for FSHD, primary screen (AID 1084); details: FRG1 promoter luciferase, higher = more signal, called active from +8 up or from −8 down
[9] = small molecules captured by biotinylated probe aFST – biochemical, small-molecule microarray, fluorescence 635/667, stem cell growth factor project, primary screen (AID 1086); details: higher = more signal;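 also: score merges 667 nm fluorescence with signal-to-noise of each printed compound spot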
[10] = binders of probe aHhip on microarray, primary screen, stem cell growth factor project, biochemical, small-molecule microarray, fluorescence 635/667 (AID 1087); details: higher = more signal;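 also: score merges spot fluorescence at 667nm with spot signal to noise ratio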
[11] = test system: PRMT1 (protein arginine N-methyltransferase 1); assay: small molecules binding arginine methyltransferase PRMT1 – biochemical, small-molecule microarray, 635 nm fluorescence, primary screen (AID 1088); details: higher = more signal;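 also: binding of Prmt1 protein to compounds spotted on small-molecule microarray slides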
[12] = growth effects on S. cerevisiae YJM789 – YJM789 clinical isolate, OD600, 24 h, basal, primary screen (AID 1089); details: higher = more signal, called active from +8 up or from −8 down;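 also: growth of clinical yeast isolate S. cerevisiae YJM 789 seeded 1000 cells per well; test concentration not given here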
[13] = S. pombe growth modifiers, basal conditions – strain 972, OD600, 24 h, no modulator, primary screen (AID 1090);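 also: basal condition with compound alone and no growth modifier present; test concentration not given here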; details: S. pombe 972 growth, higher = more signal, called active from +8 up or from −8 down
[14] = budding yeast growth modifiers under rapamycin – strain BY4716, OD600, 96 h, primary screen (AID 1091); also: test concentration not given here; details: S. cerevisiae BY4716 + rapamycin, higher = more signal, called active from +8 up or from −8 down
[15] = target: Torsin-1A-interacting protein 2 (Homo sapiens) (UniProt Q8NFQ8); assay: small molecules binding lysate-expressed LULL1 – cell lysate, human LULL1 lysate, 635/667 nm fluorescence, primary screen (AID 1092); details: small-molecule microarray, hLULL1 lysate binding, 635 nm fluorescence; higher = more signal;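 also: probe is lysate of COS7 cells overexpressing human LULL1; score merges per-feature 667 nm fluorescence with signal-to-noise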
[16] = optical density change of DRC41 E. coli – strain DRC41, OD650, 24 h, E. coli filamentation project, primary screen (AID 1093);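 also: MC1000 strain lacking acrAB efflux and sulA so SOS filamentation is blocked; test concentration not given here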; details: E. coli DRC41 growth, higher = more signal, called active from +8 up or from −8 down
[17] = probe aLefty2 binding to arrayed compounds – biochemical, biotinylated probe, 635/667 nm fluorescence, primary screen (AID 1094); details: small-molecule microarray, higher = more signal;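 also: score merges spot fluorescence near 667 nm with spot signal-to-noise ratio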
[18] = test system: Noggin (protein binding on small-molecule microarray); assay: small molecules binding Noggin protein – biochemical, 635/667 nm fluorescence, primary screen (AID 1095); details: 635 nm fluorescence, higher = more signal;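 also: score merges 667 nm feature fluorescence with signal to noise over triplicate slides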
[19] = target: Neurogenic locus notch homolog protein 3 (Homo sapiens) (UniProt Q9UM47); assay: small molecules binding NOTCH3 protein – biochemical, 635/667 nm fluorescence, primary screen (AID 1096); details: small-molecule microarray, 635 nm fluorescence, higher = more signal
[20] = probe aEGFR binding to arrayed compounds – biochemical, biotinylated probe, 635/667 nm fluorescence, primary screen (AID 1097); details: small-molecule microarray, higher = more signal;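 also: probe is a biotinylated anti-EGFR antibody binding compounds printed on slides; score combines fluorescence near 667 nm and signal to noise of each spot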

Neurogenic locus notch homolog protein 2 (Homo sapiens), sequence (Q04721 whole entry, looked up, canonical isoform): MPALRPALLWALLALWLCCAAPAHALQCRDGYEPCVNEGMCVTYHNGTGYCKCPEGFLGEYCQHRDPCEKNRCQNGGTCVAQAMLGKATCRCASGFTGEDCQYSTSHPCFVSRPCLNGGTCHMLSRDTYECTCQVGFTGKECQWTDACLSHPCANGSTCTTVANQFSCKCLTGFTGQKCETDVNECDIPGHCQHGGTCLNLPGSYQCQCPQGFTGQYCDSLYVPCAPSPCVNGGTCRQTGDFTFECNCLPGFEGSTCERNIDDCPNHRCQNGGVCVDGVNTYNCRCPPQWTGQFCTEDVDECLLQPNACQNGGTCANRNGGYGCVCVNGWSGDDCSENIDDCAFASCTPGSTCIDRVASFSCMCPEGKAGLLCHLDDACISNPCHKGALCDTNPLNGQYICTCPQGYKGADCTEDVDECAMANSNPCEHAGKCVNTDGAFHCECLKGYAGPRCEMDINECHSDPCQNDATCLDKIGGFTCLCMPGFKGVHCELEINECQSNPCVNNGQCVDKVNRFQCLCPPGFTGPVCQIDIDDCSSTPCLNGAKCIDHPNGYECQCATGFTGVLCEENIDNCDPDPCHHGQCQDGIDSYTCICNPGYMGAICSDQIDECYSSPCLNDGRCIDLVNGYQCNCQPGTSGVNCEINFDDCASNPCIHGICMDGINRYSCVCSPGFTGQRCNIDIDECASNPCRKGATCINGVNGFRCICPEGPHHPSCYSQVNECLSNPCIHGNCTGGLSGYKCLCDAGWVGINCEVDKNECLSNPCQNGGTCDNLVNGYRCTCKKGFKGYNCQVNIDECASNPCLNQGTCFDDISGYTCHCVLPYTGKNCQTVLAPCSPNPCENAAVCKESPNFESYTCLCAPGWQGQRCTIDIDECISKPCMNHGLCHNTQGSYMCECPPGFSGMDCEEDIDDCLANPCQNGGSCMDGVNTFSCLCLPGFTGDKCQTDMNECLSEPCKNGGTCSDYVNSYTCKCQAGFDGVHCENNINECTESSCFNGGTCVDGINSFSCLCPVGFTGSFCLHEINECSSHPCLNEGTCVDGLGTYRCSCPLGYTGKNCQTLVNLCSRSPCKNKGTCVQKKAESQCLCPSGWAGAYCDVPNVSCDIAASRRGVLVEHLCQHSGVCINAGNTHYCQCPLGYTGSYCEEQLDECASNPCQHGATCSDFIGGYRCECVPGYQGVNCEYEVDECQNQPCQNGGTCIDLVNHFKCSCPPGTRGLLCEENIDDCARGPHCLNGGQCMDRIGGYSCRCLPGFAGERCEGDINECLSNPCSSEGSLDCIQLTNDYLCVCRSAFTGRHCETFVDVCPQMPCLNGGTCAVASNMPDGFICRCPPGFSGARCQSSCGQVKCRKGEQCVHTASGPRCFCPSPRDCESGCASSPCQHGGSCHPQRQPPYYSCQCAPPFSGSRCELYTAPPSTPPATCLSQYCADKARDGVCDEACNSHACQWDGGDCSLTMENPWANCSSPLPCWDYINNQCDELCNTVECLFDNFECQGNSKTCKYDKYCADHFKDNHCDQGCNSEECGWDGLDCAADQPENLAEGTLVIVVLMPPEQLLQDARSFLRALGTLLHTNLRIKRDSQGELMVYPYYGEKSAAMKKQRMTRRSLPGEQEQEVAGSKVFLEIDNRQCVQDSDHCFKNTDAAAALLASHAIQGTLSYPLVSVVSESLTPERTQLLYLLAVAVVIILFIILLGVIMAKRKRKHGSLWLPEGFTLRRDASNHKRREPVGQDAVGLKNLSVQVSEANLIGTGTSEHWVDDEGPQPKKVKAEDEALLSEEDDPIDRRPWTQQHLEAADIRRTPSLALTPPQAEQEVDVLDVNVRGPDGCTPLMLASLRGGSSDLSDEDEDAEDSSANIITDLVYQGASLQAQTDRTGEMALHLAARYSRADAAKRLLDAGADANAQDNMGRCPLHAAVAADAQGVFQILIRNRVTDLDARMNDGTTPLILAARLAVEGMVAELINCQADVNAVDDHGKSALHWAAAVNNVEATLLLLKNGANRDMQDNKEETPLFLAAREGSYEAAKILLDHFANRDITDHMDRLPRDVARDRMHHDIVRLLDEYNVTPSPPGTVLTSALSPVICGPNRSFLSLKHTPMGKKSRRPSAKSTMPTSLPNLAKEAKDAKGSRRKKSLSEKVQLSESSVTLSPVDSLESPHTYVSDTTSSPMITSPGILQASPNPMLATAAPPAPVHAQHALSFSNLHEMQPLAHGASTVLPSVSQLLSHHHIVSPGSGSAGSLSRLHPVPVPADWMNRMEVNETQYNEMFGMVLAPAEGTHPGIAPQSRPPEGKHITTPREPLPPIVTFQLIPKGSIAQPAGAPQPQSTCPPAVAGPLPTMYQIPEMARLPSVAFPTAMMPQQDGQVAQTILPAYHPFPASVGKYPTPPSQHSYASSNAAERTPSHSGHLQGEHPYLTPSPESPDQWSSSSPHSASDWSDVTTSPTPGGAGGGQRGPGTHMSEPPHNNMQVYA
Torsin-1A-interacting protein 2 (Homo sapiens), sequence (Q8NFQ8 whole entry, looked up): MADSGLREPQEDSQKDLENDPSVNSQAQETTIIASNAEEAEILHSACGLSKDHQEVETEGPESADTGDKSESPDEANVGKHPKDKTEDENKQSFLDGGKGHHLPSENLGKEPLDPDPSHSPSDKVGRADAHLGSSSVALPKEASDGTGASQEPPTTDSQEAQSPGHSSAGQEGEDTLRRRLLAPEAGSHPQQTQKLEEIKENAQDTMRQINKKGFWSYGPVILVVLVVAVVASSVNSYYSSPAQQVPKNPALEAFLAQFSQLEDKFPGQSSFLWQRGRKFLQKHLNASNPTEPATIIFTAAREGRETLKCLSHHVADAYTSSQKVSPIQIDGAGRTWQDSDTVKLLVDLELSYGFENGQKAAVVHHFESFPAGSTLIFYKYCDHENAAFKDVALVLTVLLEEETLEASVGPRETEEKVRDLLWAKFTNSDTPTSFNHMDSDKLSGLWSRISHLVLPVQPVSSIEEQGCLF
Pro-neuregulin-1, membrane-bound isoform (Homo sapiens), sequence (Q02297 whole entry, looked up, the tested form may be a part, canonical isoform): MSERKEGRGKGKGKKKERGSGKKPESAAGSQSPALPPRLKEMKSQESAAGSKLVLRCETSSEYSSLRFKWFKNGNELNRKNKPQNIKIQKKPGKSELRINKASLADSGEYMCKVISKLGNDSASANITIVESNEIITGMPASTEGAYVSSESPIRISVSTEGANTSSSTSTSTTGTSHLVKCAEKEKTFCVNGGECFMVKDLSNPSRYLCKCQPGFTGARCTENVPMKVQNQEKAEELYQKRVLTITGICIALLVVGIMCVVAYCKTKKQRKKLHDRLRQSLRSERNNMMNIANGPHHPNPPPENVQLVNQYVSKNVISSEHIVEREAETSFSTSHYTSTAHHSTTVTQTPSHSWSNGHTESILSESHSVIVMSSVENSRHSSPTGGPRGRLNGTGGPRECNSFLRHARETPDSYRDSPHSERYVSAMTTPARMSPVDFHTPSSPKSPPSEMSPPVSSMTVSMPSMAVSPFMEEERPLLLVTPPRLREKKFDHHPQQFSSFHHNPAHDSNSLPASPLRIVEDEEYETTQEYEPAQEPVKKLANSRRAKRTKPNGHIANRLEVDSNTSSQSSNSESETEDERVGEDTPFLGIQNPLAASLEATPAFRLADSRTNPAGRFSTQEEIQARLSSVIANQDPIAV

| Structure (SMILES) | composite z-score [1] | composite z-score [2] | composite z-score [3] | composite z-score [4] | composite z-score [5] | composite z-score [6] | composite z-score [7] | z-score [8] | composite z-score [9] | composite z-score [10] | composite z-score [11] | z-score [12] | z-score [13] | z-score [14] | composite z-score [15] | z-score [16] | composite z-score [17] | composite z-score [18] | composite z-score [19] | composite z-score [20] |
| --- | --- | --- | --- | --- | --- | --- | --- | --- | --- | --- | --- | --- | --- | --- | --- | --- | --- | --- | --- | --- |
| COC(=O)C(CC#Cc1ccc2c(c1)[C@]1(C(=O)N2)[C@H](c2ccccc2OCCO)N2[C@H](c3ccccc3)[C@H](c3ccccc3)OC(=O)[C@H]2[C@@H]1C(=O)Nc1nc2ccccc2s1)C(=O)OC | -0.214 | 0.675 | 0.0563 | 0.605 | 1.05 | 1.47 | 1.26 | 1.94 (inactive) | 0.446 | 0.0329 | 1.52 | 2.11 (inactive) | 1.03 (inactive) | 1.36 (inactive) | 2.93 | -0.724 (inactive) | -0.0699 | 1.24 | 1.15 | -0.0688 |
| C=CC[C@@]1(C(=O)NCC(O)CO)N=C(c2ccc(OCCCO)cc2)O[C@@H]1c1ccccc1 (stereo not given in full) | 1.49 | 2.09 | 0.255 | 0.44 | -0.565 | 1.64 | 0.845 | -1.09 (inactive) | 0.872 | 0.108 | 1.4 | -0.646 (inactive) | -1.17 (inactive) | -1.12 (inactive) | 3.12 | 0.727 (inactive) | 0.344 | 0.315 | 0.0815 | 0.168 |
| COC(=O)c1ccc(OC)c(/C=C\CC(CCc2ccccc2)OC(=O)c2ccncc2)c1 (stereo not given) | 0.233 | 0.767 | -0.22 | -0.293 | -0.714 | -0.0697 | 0.0883 | -2.63 (inactive) | -0.432 | -0.146 | -0.0105 | -0.272 (inactive) | -1.34 (inactive) | 3.39 (inactive) | 0.673 | 0.162 (inactive) | 0.0224 | 1.88 | -0.169 | -0.195 |
| CCOC(=O)C[C@H]1[C@H](OC(=O)c2ccccc2-c2ccccc2)[C@@H](NC(=O)c2ccccc2)c2cc(OCCCO)ccc2N1C(=O)Cc1ccc(OC)cc1 | -0.205 | -0.0688 | -0.0569 | 0.149 | 0.585 | -0.323 | -0.191 | 0.57 (inactive) | -0.0579 | -0.204 | -0.175 | -0.211 (inactive) | -0.0183 (inactive) | 0.452 (inactive) | 0.601 | -0.922 (inactive) | -0.0963 | -0.0496 | -0.196 | -0.108 |
| CCCCC=C[C@@H](NC(=O)CCc1ccccc1)c1ccccc1 | 0.0413 | 1.04 | 0.0601 | 0.404 | 1.11 | 1.23 | 1.24 | -1.42 (inactive) | 0.843 | 0.316 | 0.887 | 0.174 (inactive) | -1.52 (inactive) | 2.19 (inactive) | 1.43 | -1.52 (inactive) | 0.138 | 0.0567 | 1.12 | 0.0184 |
| CC(C)NC(=O)[C@@H]1c2ccccc2C(=O)N(Cc2cc(C(F)(F)F)cc(C(F)(F)F)c2)[C@H]1c1ccc(CO)cc1 | 0.27 | 0.255 | 0.0032 | -0.0264 | 0.805 | 0.104 | 0.663 | 0.306 (inactive) | 0.619 | 0.0596 | 1.46 | -0.245 (inactive) | -0.593 (inactive) | -0.517 (inactive) | 2.4 | -0.216 (inactive) | -0.0107 | 0.598 | 1.04 | -0.0248 |

Source: PubChem BioAssay
